PubChem BioAssay (NCI)
About 83,000 compounds went through this panel and 20% of them were active in at least one assay; those are over-represented in the sample as a whole.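 Activity criterion: percent growth below 10, measured after cells in 96-well plates were exposed to a single compound concentration for 48 hours.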 Values without a mark were called inactive. Active and inactive are the calls of the source.

Key:
Assay in all cases: NCI-60 one-dose screen, 48 h (100 = growth as untreated, 0 = no growth, -100 = all killed)
[1] = system: HCT-15 colon; conditions: 10 µM unless noted
[2] = system: HT29 colon; conditions: 10 µM unless noted
[3] = system: SNB-75 CNS; conditions: 10 µM unless noted
[4] = system: SNB-19 CNS; conditions: 10 µM unless noted
[5] = system: U251 CNS; conditions: 10 µM unless noted
[6] = system: PC-3 prostate; conditions: 10 µM unless noted
[7] = system: SK-MEL-5 melanoma; conditions: 10 µM unless noted
[8] = system: UACC-62 melanoma; conditions: 10 µM unless noted
[9] = system: LOX IMVI melanoma; conditions: 10 µM
[10] = system: SK-MEL-28 melanoma; conditions: 10 µM unless noted
[11] = system: SK-MEL-2 melanoma; conditions: 10 µM unless noted
[12] = system: EKVX NSCLC; conditions: 10 µM unless noted
[13] = system: SN12C renal; conditions: 10 µM unless noted
[14] = system: TK-10 renal; conditions: 10 µM unless noted
[15] = system: CAKI-1 renal; conditions: 10 µM unless noted
[16] = system: A498 renal; conditions: 10 µM unless noted
[17] = system: CCRF-CEM leukemia; conditions: 10 µM unless noted
[18] = system: MOLT-4 leukemia; conditions: 10 µM unless noted
[19] = system: UO-31 renal; conditions: 10 µM unless noted
[20] = system: ACHN renal; conditions: 10 µM unless noted

SMILES | growth [1] | growth [2] | growth [3] | growth [4] | growth [5] | growth [6] | growth [7] | growth [8] | growth [9] | growth [10] | growth [11] | growth [12] | growth [13] | growth [14] | growth [15] | growth [16] | growth [17] | growth [18] | growth [19] | growth [20]
CCCCSc1nc(Nc2ccc(C(C)=O)cc2)c(C#N)c(-c2ccc(OC)cc2)n1 | 74.9% | 78.5% | 93% | 61.8% | 10.2% | 90.8% | 90.1% | 96.2% | 39.7% | 91% | 114% | 65.1% | 27.9% | -3.09% (active) | 34% | 59.7% | 100% | 88% | – | –
NS(=O)(=O)c1ccc(N=Nc2c(O)n(CC(=O)Nc3ccccc3)c3ccccc23)cc1 | 16% | 2.37% (active) | 42.2% | 20.2% | -15.1% (active) | 20.8% | 24.6% | 22.1% | – | -2.1% (active) | 42.7% | 38.4% | 52.7% | 84% | 7.36% (active) | 60% | 50.2% | 7.09% (active) | 31.1% | 11%
COc1ccc(/C=C/c2nc3ccccc3nc2Nc2cccc(C)c2)cc1 | 104% | 101% | 99% | 98.5% | 96.1% | 96.5% | 95.7% | 83.4% | 108% | 108% | 102% | 89% | 92.7% | 173% | 72.9% | 118% | 98.7% | 82.7% | – | 98.3%
COc1cc(C2CC(c3ccc(S(=O)(=O)NCCNc4nc(Nc5ccc(F)cc5)nc(N(C)C)n4)cc3)=Nc3c(N)nc(N)nc3N2)cc(OC)c1OC (stereo not given) | 92.5% | 96.5% | 82.8% | 67.5% | 69.6% | 86.3% | 64.2% | 76.4% | 66.9% | 88.1% | 90.8% | 87.3% | 83.9% | 95.4% | 90.4% | 86.8% | 33.8% | 34.4% | – | 96.8%
CC1CN(c2oc(-c3ccc([N+](=O)[O-])cc3)nc2C#N)CC(C)O1 (stereo not given) | 97.1% | 112% | 98.8% | 92.2% | 104% | 96.7% | 104% | 84% | 95.6% | 105% | 103% | 95.2% | 91.5% | 109% | 98.2% | 97.2% | 100% | 99.8% | 81.7% | –
Cn1cc(-c2cc3nc(-c4c[nH]c5ccc(Br)cc45)cc(N)n3n2)c2ccccc21 | -85.2% (active) | -83.1% (active) | -64.5% (active) | -68.1% (active) | -89.9% (active) | -77.3% (active) | -77.8% (active) | -70.3% (active) | -85.1% (active) | -96.6% (active) | -86.5% (active) | -79.4% (active) | -73% (active) | -90.3% (active) | -87.8% (active) | -25% (active) | -19.6% (active) | – | – | -98.4% (active)
C/C(=N\N=C1/C(=O)Nc2ccccc21)c1ccc2c(c1)Nc1ccccc1S2 | 48.6% | 71.5% | 44% | 64.5% | 60.1% | 63.6% | 42% | 40.5% | – | 75% | 80.5% | 43.7% | 42.1% | 78.7% | 49.4% | 28.2% | 45.8% | 11.4% | 34.4% | 56.1%
CN(C)c1nc(NCCNS(=O)(=O)c2ccc(C(=O)/C=C/c3ccc(Cl)cc3)cc2)nc(Nc2ccc(F)cc2)n1 | -84.4% (active) | -97.5% (active) | 13.9% | -5.63% (active) | -99.8% (active) | -65.9% (active) | -64.9% (active) | -56.8% (active) | -100% (active) | -85.5% (active) | -56.5% (active) | 2.04% (active) | -97.7% (active) | -16.9% (active) | – | 9.56% (active) | 5.38% (active) | -12.2% (active) | 5.91% (active) | -24.9% (active)
